The structures appear in SMILES notation. “And” between values parts separate entries of the source, which are not always exact repeats. Equal entries are not always repeated. Records with an inconclusive call do not appear. Where a call stands in place of a potency, no number is given. Unmarked numbers belong to inactive results. The source made the active and inactive calls. The call rests on the fitted dose curve; in most records, active means well fitted inhibition curve with a large enough effect; inconclusive means small, poorly fitted or top-dose-only effect; inactive means flat fitted curve, though single readings scatter.
Potency means the concentration at half of the fitted maximal effect.

A short description of the experiment: Primary qHTS for inhibitors of nuclear receptor binding SET domain protein 2 (NSD2) in an isogenic RCH-ACV NSD2 p.E1099K mutant (9B) (AID 1645876). Further: nearly all actives have a fitted effect of over 70% in size. As to conditions: RCH-ACV (leukaemia line) NSD2 E1099K (9B) viability, CellTiter-Glo, 72 h; series mostly up to 44.9 µM. In general terms: In qHTS, concentration-response curves come from the screen itself.
With `OC[C@H]1O[C@H](O[C@]2(CCl)O[C@H](CCl)[C@@H](O)[C@@H]2O)[C@H](O)[C@@H](O)[C@H]1Cl`, the Potency result is “inactive”.

For the compound `NC(CO)(CO)CO`, the Potency result is “inactive”.

In the case of `CN1CCN(C(c2ccccc2)c2ccccc2)CC1`, the Potency result was “inactive”.

As for `OCc1ccccc1O`, the Potency entry is “inactive”.

On to `O=C(OCC(O)CO)c1ccccc1Nc1ccnc2cc(Cl)ccc12` (stereo unspecified), for which the Potency was 16.8 µM (active).

For `N[C@@H](CCC(=O)N[C@@H](CS)C(=O)NCC(=O)O)C(=O)O`, the Potency entry is “inactive”.

Consider `OC[C@H]1O[C@@H](n2cnc3c(=S)nc[nH]c32)[C@H](O)[C@@H]1O`, for which the Potency was 0.473 µM (active).

In the case of `CCCCCCC[N+](CC)(CC)CCCCc1ccc(Cl)cc1`, the Potency was 1.88 µM (active).

As for `CCN(CC)CCNC(=O)COc1ccc(Cl)cc1`, the Potency entry was “inactive”.

For the compound `Oc1cc(O)c2c(c1)O[C@H](c1ccc(O)c(O)c1)[C@H](O)C2`, the Potency result was “inactive”.

Turning to `Cc1ccnc(NS(=O)(=O)c2ccc(N)cc2)n1`, the Potency entry was “inactive”.

Turning to `CCCCCCCCCCCCCCNCCO`, the Potency is 7.5 µM (active).

Turning to `CC[N+](CC)(CCNC(=O)C(=O)NCC[N+](CC)(CC)Cc1ccccc1Cl)Cc1ccccc1Cl`, the Potency entry was “inactive”.

For `Cc1nc2n(c(=O)c1CCN1CCC(c3noc4cc(F)ccc34)CC1)CCC[C@H]2O`, the Potency result was “inactive”.

For `C[C@H](CCC(=O)O)[C@H]1CC[C@H]2[C@@H]3C(=O)C[C@@H]4CC(=O)CC[C@]4(C)[C@H]3CC(=O)[C@]12C`, the Potency entry was “inactive”.

`CC(C)=CCC1C(=O)N(c2ccccc2)N(c2ccccc2)C1=O`: the Potency was 16.8 µM (active).

For the compound `COc1c(C)c2c(c(O)c1C/C=C(\C)CCC(=O)O)C(=O)OC2`, the Potency is 66.8 nM (active) and 833 nM (active).

Turning to `Cc1ccc(C(=O)C(C)CN2CCCCC2)cc1` (stereo unspecified), the Potency entry was “inactive”.

For the compound `CCCN1CCCC[C@H]1C(=O)Nc1c(C)cccc1C`, the Potency entry was “inactive”.

On to `CC(=O)CC(c1ccc([N+](=O)[O-])cc1)c1c(O)c2ccccc2oc1=O` (stereo unspecified), for which the Potency result is “inactive”.

For the compound `Cc1ncc(CSSCc2cnc(C)c(O)c2CO)c(CO)c1O`, the Potency entry is “inactive”.

Regarding `CCCCS(=O)(=O)N[C@@H](Cc1ccc(OCCCCC2CCNCC2)cc1)C(=O)O`, the Potency result was “inactive”.

`CCn1cc(C(=O)O)c(=O)c2cnc(N3CCCC3)nc21`: the activity change, negative = viability loss is 4% [at 9.23 µM].

As for `Oc1c(I)cc(I)c2cccnc12`, the Potency was 2.99 µM (active).

Take `CN(C)CCOc1ccccc1Cc1ccccc1`: the Potency entry is “inactive”.

On to `Cc1cc2c(cc1CC(=O)c1sccc1S(=O)(=O)Nc1onc(C)c1Cl)OCO2`, for which the Potency entry was “inactive”.

Take `CC(=O)N(O)CCCCCNC(=O)CCC(=O)N(O)CCCCCNC(=O)CCC(=O)N(O)CCCCCN`: the Potency is 7.5 µM (active) and 5.25 µM (active).

For the compound `CC(=O)Nc1c(I)cc(I)c(C(=O)O)c1I`, the Potency entry is “inactive”.

In the case of `COc1ccc(C2C(=O)c3ccccc3C2=O)cc1`, the Potency entry is “inactive”.

Consider `O=C1c2ccccc2C(=O)C1c1ccccc1`, for which the Potency entry is “inactive”.

Regarding `CC(=O)Oc1ccc(C(=C2CCCCC2)c2ccc(OC(C)=O)cc2)cc1`, the Potency entry was “inactive”.

On to `O=c1[nH]c(=O)n([C@H]2CCCO2)cc1F`, for which the Potency result was “inactive”.

Turning to `O=c1[nH]c(=O)n([C@H]2C[C@H](O)[C@@H](CO)O2)cc1C(F)(F)F`, the Potency was 596 nM (active) and 1.05 µM (active).

Regarding `NCCc1ccn[nH]1`, the Potency entry is “inactive”.

As to `COc1ccc(CCN2CCC(Nc3nc4ccccc4n3Cc3ccc(F)cc3)CC2)cc1`, the Potency was 7.5 µM (active).

Regarding `COc1cc(C(=S)N2CCOCC2)cc(OC)c1OC`, the Potency result was “inactive”.
